Experimental findings from PubChem BioAssay (NCI) are described below.

Compounds without any hit were thinned out: in the full panel of roughly 83,000, 20% have a hit.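 Compound tested at a single concentration for 48 hours in 96-well plates; a percent growth value below 10 was scored as active.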 Unmarked numbers belong to inactive results. Activity calls are given as the source filed them.

Some test systems named below: HCT-15 colon; HT29 colon; SNB-75 CNS; SNB-19 CNS; U251 CNS; PC-3 prostate; SK-MEL-5 melanoma; UACC-62 melanoma; LOX IMVI melanoma; SK-MEL-28 melanoma.
What all share (test): NCI-60 one-dose screen, 48 h (100 = growth as untreated, 0 = no growth, -100 = all killed)
Holding throughout (conditions): 10 µM unless noted

As for `Cc1c(Br)cccc1NC(=O)c1sc2nc3c(cc2c1N)CN(Cc1ccccc1)CC3`, the growth with HCT-15 colon is 18.2%; with HT29 colon, 0.812% (active); with SNB-75 CNS, -9.13% (active); with SNB-19 CNS it was 23%; in the assay on U251 CNS, 9.19% (active); in the assay with PC-3 prostate, 31.8%. For the same molecule, the growth in the assay on SK-MEL-5 melanoma was 19.4%; in the assay with UACC-62 melanoma it was 28.1%; in the assay with LOX IMVI melanoma, 30.9%; in the assay with SK-MEL-28 melanoma, 53.8%.

With `COC(=O)/C=C1\SC(=Nc2cccc(OC)c2)N(CCc2c[nH]c3ccccc23)C1=O`, the growth was 39.9% in the assay with HCT-15 colon; 12.2% in the assay with HT29 colon; 85% with SNB-75 CNS; 72.9% with SNB-19 CNS; 53.9% with U251 CNS; 40.1% in the assay on PC-3 prostate. Further, the growth was 77.2% in the assay on SK-MEL-5 melanoma, 44.1% in the assay on UACC-62 melanoma, 49.3% in the assay on LOX IMVI melanoma and 89.6% in the assay on SK-MEL-28 melanoma.

For the molecule `NCCN1CCNCC1`, the growth with HCT-15 colon is 100%; with HT29 colon, 98.4%; with SNB-75 CNS, 92.2%; with SNB-19 CNS, 95.9%; in the assay with U251 CNS it was 102%; with PC-3 prostate, 92%. For the same molecule, the growth with SK-MEL-5 melanoma was 109%; in the assay on UACC-62 melanoma, 98.1%; with LOX IMVI melanoma, 101%; with SK-MEL-28 melanoma it was 109%.

Consider `O=C(N/N=C/C[C@@H]1[C@@H](/C=C/[C@@H](O)COc2cccc(Cl)c2)[C@H](O)C[C@@H]1O)c1ccncc1`, for which the growth with HCT-15 colon was 99.3%; in the assay on HT29 colon, 71.1%; with SNB-75 CNS, 90.5%; with SNB-19 CNS, 98.1%; in the assay with U251 CNS it was 92.9%; in the assay on PC-3 prostate it was 91%. Besides, the growth is 96.6% in the assay on SK-MEL-5 melanoma, 92.9% in the assay on UACC-62 melanoma, 94.3% in the assay on LOX IMVI melanoma and 103% with SK-MEL-28 melanoma.

For `CCCn1c(N)c(C(N)=O)sc1=S`, the growth in the assay with HCT-15 colon was 90.6%; in the assay with HT29 colon it was 106%; in the assay on SNB-75 CNS, 82.9%; in the assay on SNB-19 CNS, 97.2%; in the assay on U251 CNS it was 97.4%; with PC-3 prostate, 96%. Further, the growth was 111% in the assay on SK-MEL-5 melanoma, 97.9% in the assay on UACC-62 melanoma, 93.7% with LOX IMVI melanoma and 105% with SK-MEL-28 melanoma.

For the molecule `Cc1cccc(NC(=O)c2sc3nc4c(cc3c2N)CN(Cc2ccccc2)CC4)c1C`, the growth in the assay on HCT-15 colon is 29.6%; with HT29 colon it was 9.33% (active); with SNB-75 CNS, 13.5%; in the assay on SNB-19 CNS, 34.3%; in the assay on U251 CNS, 25.4%; with PC-3 prostate, 32.2%. Further, the growth is 39.7% in the assay with SK-MEL-5 melanoma, 42.8% with UACC-62 melanoma, 44% with LOX IMVI melanoma and 68.2% with SK-MEL-28 melanoma.

Consider `COc1ccc(Nc2nc(SCC(C)C)nc(-c3ccc(F)cc3)c2C#N)cc1`, for which the growth in the assay on HCT-15 colon was 46%; in the assay with HT29 colon it was 24.3%; in the assay on SNB-75 CNS, 70.6%; with SNB-19 CNS, 50.3%; with U251 CNS, 56.7%; with PC-3 prostate it was 49.2%. Moreover, the growth was 53.6% in the assay on SK-MEL-5 melanoma, 40.6% in the assay on UACC-62 melanoma, 57.8% with LOX IMVI melanoma and 72.2% in the assay on SK-MEL-28 melanoma.

As for `COc1ccc(C(=O)c2cc(OC)c(OC)c(OC)c2)cc1OC(=O)C(Cl)(Cl)Cl`, the growth with HCT-15 colon was 8.84% (active); with HT29 colon, 13.4%; in the assay with SNB-75 CNS, 58%; in the assay on SNB-19 CNS, 23.5%; with U251 CNS it was 5.44% (active); in the assay on PC-3 prostate it was 10.2%. Moreover, the growth is -24.1% (active) in the assay on SK-MEL-5 melanoma, 39.8% in the assay on UACC-62 melanoma, 15.1% in the assay with LOX IMVI melanoma and 51.6% in the assay on SK-MEL-28 melanoma.

As to `OCCNc1nc(NCCO)nc(Nc2ccc(C3=NN(c4cc(Cl)cc(Cl)c4)C(c4ccc(C(F)(F)F)cc4)C3)cc2)n1` (stereo not given), the growth in the assay on HCT-15 colon was 17.5%; in the assay with HT29 colon, 10.5%; in the assay on SNB-75 CNS it was -1.68% (active); in the assay on SNB-19 CNS, 44.4%; with U251 CNS, 19.3%; with PC-3 prostate it was 19.2%. Moreover, the growth in the assay with SK-MEL-5 melanoma was 52.7%; in the assay on UACC-62 melanoma, 47.1%; in the assay on LOX IMVI melanoma it was -48.5% (active); in the assay with SK-MEL-28 melanoma, 44.8%.

For `N#Cc1ccc(Oc2ccc3ccc(=O)oc3c2)cc1`, the growth with HCT-15 colon is 98%; in the assay with HT29 colon, 114%; in the assay on SNB-75 CNS, 97.2%; in the assay with SNB-19 CNS it was 89.3%; with U251 CNS, 91.7%; in the assay with PC-3 prostate, 94.5%. Moreover, the growth with SK-MEL-5 melanoma is 103%; in the assay with UACC-62 melanoma, 88.3%; with LOX IMVI melanoma, 93.4%; with SK-MEL-28 melanoma, 107%.

For `CCN1CCN(Cc2ccc(NC(=O)c3cccc(C#Cc4cccc5[nH]nc(N)c45)c3)cc2C(F)(F)F)CC1`, the growth in the assay with HCT-15 colon is -70.7% (active); in the assay with HT29 colon, -83% (active); with SNB-75 CNS, -60.8% (active); in the assay with SNB-19 CNS, -83.6% (active); in the assay with U251 CNS, -95.6% (active); in the assay on PC-3 prostate, -80.3% (active). Also, the growth was -97.2% (active) in the assay on SK-MEL-5 melanoma, -77.1% (active) in the assay on UACC-62 melanoma, -100% (active) in the assay with LOX IMVI melanoma and -82.9% (active) in the assay with SK-MEL-28 melanoma.

With `O=c1cc(/C=N\Nc2nc(-c3ccc(Cl)cc3Cl)cs2)c2cc(Cl)ccc2o1`, the growth is 90.7% in the assay on HCT-15 colon; 99.3% in the assay with HT29 colon; 80.6% in the assay on SNB-75 CNS; 106% with SNB-19 CNS; 101% in the assay on U251 CNS; 80.1% with PC-3 prostate. The growth is 86.3% in the assay on SK-MEL-5 melanoma, 80.6% in the assay on UACC-62 melanoma, 89.8% in the assay on LOX IMVI melanoma and 90.6% in the assay with SK-MEL-28 melanoma.

`C=CCn1c(SCC(=O)Nc2ccc(C(=O)/C=C/c3cc(OC)c(OC)c(OC)c3)cc2)nnc1-c1ccc(Cl)cc1`: the growth in the assay on HCT-15 colon is -1.47% (active); in the assay with HT29 colon, -43.1% (active); in the assay on SNB-75 CNS, 20.1%; in the assay with SNB-19 CNS it was 35.2%; in the assay with U251 CNS, -3.31% (active); in the assay with PC-3 prostate, 28.3%. Further, the growth with SK-MEL-5 melanoma is 9.64% (active); in the assay with UACC-62 melanoma, 22.1%; in the assay with LOX IMVI melanoma it was -22.4% (active); in the assay on SK-MEL-28 melanoma it was 59%.
